NSD2 inh – NSD2 (human) methyltransferase inhibition; O96028; NSD2 peptide methylation, AlphaScreen, 120 min; inhibition, % at 12.5 µM; 310,000 tested, 0.54% active; in the data active means inhibition above about 50%
Rce1 inh – inhibitors of yeast Ras-converting enzyme. calls only. AID 2563. 290,000 tested, 0.27% active. yeast membranes, quenched prenylated peptide cleavage fluorescence;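 active means fall in fluorescence gain of 50% or more versus controls, with final raw signal at or below 3038400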;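 further: plate controls were neutral control wells for no effect and wells lacking membranes for full effect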
V-ATPase pHluor – regulators of yeast V-ATPase proton transport; AID 504577; response, % at 10 µM; S. cerevisiae, pHLuorin cytosolic pH fluorescence; 350,000 tested, 0.37% active; in the data active means response mostly above about 7.3%, no sharp cut-off; inactive means mostly below about 5.4%; further: actives read high
Efflux pump inh – blocks antifungal efflux pumps in multiplex yeast assay | 330,000 tested, 0.44% active | S. cerevisiae Candida pump triplex, Nile Red efflux | inhibition, % at 10 µM;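 active means plate passing quality check with inhibition over a set limit, or well fluorescence over plate mean plus 4 SD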;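 further: Nile Red retained in pooled yeast measured as flow cytometry median fluorescence; 0% = buffer negative control and 100% = Enniatin B positive control; higher means more Nile Red kept so more efflux inhibition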
GC-B act – GC-B (human) receptor activation | P20594 | HEK293-GC-B cells, CNP EC30, cGMP TR-FRET; 0% at EC30 CNP, 100% saturating CNP | activation, % at 10 µM | 370,000 tested, 0.11% active;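 active means activation at 10 µM reaching about 35% in either raw or pattern-adjusted values, limit read from the data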
Target sequence (P20594 whole entry, looked up): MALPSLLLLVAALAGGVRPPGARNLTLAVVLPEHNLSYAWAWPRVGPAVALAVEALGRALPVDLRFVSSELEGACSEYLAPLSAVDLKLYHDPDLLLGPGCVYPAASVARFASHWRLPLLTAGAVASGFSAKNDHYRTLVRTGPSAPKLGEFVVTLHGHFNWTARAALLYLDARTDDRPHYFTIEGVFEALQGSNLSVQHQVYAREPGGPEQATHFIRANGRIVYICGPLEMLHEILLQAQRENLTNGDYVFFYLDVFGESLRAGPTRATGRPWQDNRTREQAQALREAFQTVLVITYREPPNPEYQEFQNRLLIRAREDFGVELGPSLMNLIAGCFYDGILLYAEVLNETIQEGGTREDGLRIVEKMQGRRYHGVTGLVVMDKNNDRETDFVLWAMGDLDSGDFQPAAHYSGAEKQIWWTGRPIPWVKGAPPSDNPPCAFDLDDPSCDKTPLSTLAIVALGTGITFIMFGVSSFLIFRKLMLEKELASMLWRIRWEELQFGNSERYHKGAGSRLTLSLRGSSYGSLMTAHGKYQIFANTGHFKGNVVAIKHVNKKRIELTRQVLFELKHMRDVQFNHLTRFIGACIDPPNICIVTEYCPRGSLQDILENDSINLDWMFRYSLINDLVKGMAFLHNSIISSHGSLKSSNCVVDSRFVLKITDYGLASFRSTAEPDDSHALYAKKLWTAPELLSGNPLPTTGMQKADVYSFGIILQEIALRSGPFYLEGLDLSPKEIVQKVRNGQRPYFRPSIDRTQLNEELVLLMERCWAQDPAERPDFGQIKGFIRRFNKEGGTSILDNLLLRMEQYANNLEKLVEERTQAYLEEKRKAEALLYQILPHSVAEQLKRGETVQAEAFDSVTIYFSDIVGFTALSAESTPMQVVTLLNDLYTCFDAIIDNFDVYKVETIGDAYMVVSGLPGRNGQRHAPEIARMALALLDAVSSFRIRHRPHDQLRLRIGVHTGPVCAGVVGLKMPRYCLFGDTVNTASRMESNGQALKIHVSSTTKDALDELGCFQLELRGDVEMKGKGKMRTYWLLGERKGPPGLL
GC-A act – GC-A (human) enzyme activation; P16066; HEK293 GC-A cells, cGMP TR-FRET, EC30 ANP; 0% at EC30 ANP, 100% saturating ANP; activation, % at 10 µM; 370,000 tested, 0.14% active; AID 1671463; in the data active means activation above about 40%
VATPase regulator – regulators of yeast V-ATPase proton transport | shares compounds with V-ATPase pHluor | S. cerevisiae pHLuorin cytosolic pH | response, % at 10 µM | 980 tested, 2% active; in the data active means response above about 24%;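 further: plate controls were vehicle wells for no effect and positive control wells for full effect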
Active calls of the source: *; i = inactive; · = no result given. Compounds with a hit are over-represented: about 1.6% of the library has one in this group of screens.

SMILES	NSD2 inh	Rce1 inh	V-ATPase pHluor	Efflux pump inh	GC-B act	GC-A act	VATPase regulator
C#CCN(C)S(=O)(=O)c1ccc(N2CCCC2)cc1Br	·	·	·	·	4	2	·
O=C(CSc1nnc(-c2ccccc2)o1)N1CCCC1	0	i	-4	0	1	4	0
CCN(CC)C(=O)C1=C(C)N(Cc2ccccc2)C(=O)C(CC(=O)NC2CCCC2)C1 (stereo not given)	·	·	7.1*	·	0	0	-1
C[C@@H]1[C@@H](c2ccccc2)c2cc3ccccc3nc2-c2nc3ccccc3cc2[C@@H]1C(=O)N1CCCC1	·	·	·	·	2	0	·
O=c1c2ccccc2sn1-c1cccc(Cl)c1	·	·	-1	·	-2	7	17
COC(=O)[C@]12C[C@H](CC(=O)NCC34CC5CC(CC(C5)C3)C4)C(=O)N(CCc3ccc(OC)c(OC)c3)C1=C[C@H](C(C)(C)C)O[C@@H]2C	·	·	·	·	-7	1	·
COc1ccc(/C=C/S(=O)(=O)NCCc2ccccc2)c(CNC(=O)OC(C)(C)C)c1	·	·	·	·	-2	-6	·
CCOC(=O)Cn1c(=O)c(-c2ccccc2NCc2ccccc2)nc2ccccc21	-7	i	-1	0	-2	-2	3
Cc1cc(C)nc(NN2C(=O)/C(=C/c3ccccc3)SC2=S)n1	-1	i	-1	0	3	-1	·
O=C(/C=C/c1ccccc1)NCCS(=O)(=O)N1CCN(c2ccccc2)CC1	0	i	6.5*	0	-11	-11	1
C#CCN1CC(N2CCN(CCO)CC2)CS1(=O)=O (stereo not given)	·	·	·	·	2	-1	·
C=CCN(CC#CC1=CCCCC1)Cc1ccc(OC)cc1OC	·	·	·	·	-4	1	·
CCOc1ccc2nc(N3CCC(C(=O)N4CCN(C(=O)c5ccco5)CC4)CC3)sc2c1	·	i	12*	0	·	·	4
COc1ccc(Cn2cc(CN3[C@H](Cc4ccccc4)COc4cc(Br)ccc4S3(=O)=O)nn2)cc1	·	·	·	·	0	1	·
Cc1c(C)c2ccc(OC(C)C(=O)NC3CC(C)(C)NC(C)(C)C3)cc2oc1=O (stereo not given)	-4	i	-1	0	-3	4	·
Cc1ccc(OCc2nnc(SCC(=O)Nc3ccc4c(c3)OCO4)n2Cc2ccco2)cc1	3	·	·	·	-9	-4	·
Fc1cccc(Cl)c1CNn1cn[nH]c1=S	-1	i	11*	0	5	2	4
COc1cccc(OCC(=O)NNC(=O)Cc2cccs2)c1	-1	i	14*	0	5	-1	0
COc1nc(-c2ccccc2)ccc1-c1noc(-c2cccnc2)n1	-1	i	-3	0	-2	-3	·
COc1ccccc1C(=O)NCCC(=O)NCCC12CC3CC(CC(C3)C1)C2	8	i	11*	0	2	1	-6
Cc1cccc2c1CCCC2=O	3	·	12*	·	1	1	-4
O=C(O)c1cc(NC(=O)c2ccc3c(c2)C(=O)N(Cc2ccccc2)C3=O)cc(C(=O)O)c1	-1	i	7.6*	0	0	-2	-2
O=C(Cc1cc(=O)[nH][nH]1)N/N=C/c1ccccc1C(F)(F)F	1	·	·	·	2	2	·
CN1CCN(S(=O)(=O)c2cccc(C#N)c2)C(c2ccccc2)C1 (stereo not given)	2	·	12*	·	-3	1	0
CC(C)(N[C@@H](Cc1ccccc1)C(=O)NCCc1c[nH]c2ccccc12)C(=O)NC1CCCCC1	0	·	·	·	-8	-4	·
SMILES	NSD2 inh	Rce1 inh	V-ATPase pHluor	Efflux pump inh	GC-B act	GC-A act	VATPase regulator
CCC(=O)N1CCc2cc(Br)c(S(=O)(=O)NCCCN(CC)Cc3ccccc3)cc21	1	·	·	·	-7	-1	·
Cc1ccc(CNC(=O)O[C@H]2CC[C@@]34CCCN3C(=O)CCC[C@H]4[C@H]2C)cc1	·	·	·	·	-3	-1	·
CCCN1CCS(=O)(=O)N(Cc2cn(Cc3ccc(Cl)cc3)nn2)C(C(=O)OC)C1 (stereo not given)	·	·	·	·	3	4	·
N#CC1=C(N)Oc2c(ccc3cccnc23)C1c1cccnc1 (stereo not given)	24	i	9.7*	0	1	0	-1
Cc1nc2sc(C(=O)NCc3ccc4c(c3)OCO4)c(N)c2c(C)c1Cl	·	·	·	·	-3	5	·
Cc1cc(C)c(C(=O)COC(=O)C2CCN(c3ccc(C(F)(F)F)cn3)CC2)c(C)c1	-2	·	8.6*	0	-4	-1	0
CC(C)CC1C(=O)N(Cc2cn(CCC3OCCCO3)nn2)CCS(=O)(=O)N1Cc1ccc(-c2ccc(F)cc2)cc1 (stereo not given)	·	·	5.5*	·	6	5	0
COc1ccc(N(CC(=O)N/N=C/c2cc(Br)c(C)o2)S(=O)(=O)c2ccc(NC(C)=O)cc2)cc1	-2	i	11*	0	5	-2	-2
COc1cc(CNCc2cccnc2)ccc1OCc1ccccc1	-4	i	-3	0	-7	-14	·
Cc1n[nH]c(C)c1CS(=O)(=O)c1ccccc1	1	i	7.3*	0	4	0	1
COc1ccc(C(=O)C2CCCN(C(=O)C3=CCCC3)C2)cc1OC (stereo not given)	-2	·	10*	0	-3	-1	-7
CCc1ccc(Cn2nnc(C(=O)Nc3ccc(OC)cc3OC)c2N)cc1	·	i	12*	0	-2	-1	4
OCCN(CCO)Cc1csc2ccccc12	-5	i	12*	0	-1	3	0
COc1c(O)c(O)c2oc(-c3ccccc3)cc(=O)c2c1OC	·	·	11*	0	-5	-1	2
N/C(=N\OC(=O)Cc1ccccc1[N+](=O)[O-])c1cccc(Br)c1	-1	i	13*	0	1	3	-3
C=CCn1c(SCC(=O)Nc2cc(C)ccc2OC)nnc1-c1ccco1	-2	i	11*	0	-11	-7	0
CCCCNC(=O)COC(=O)CCC(=O)c1ccc(F)cc1	-3	i	2	0	2	-3	2
Cc1ccc(N2C(=O)[C@@H]3[C@H](C2=O)C2c4ccccc4C=NN2[C@@H]3C(=O)c2ccc(Cl)cc2)cc1 (stereo not given in full)	-2	i	-5	0	1	3	·
C[C@H](CO)N1C[C@H](C)[C@@H](CN(C)S(=O)(=O)c2ccc(C#N)cc2)OCc2cnnn2CCCC1=O	·	·	4.1*	·	-2	1	2
O=C1Nc2ccccc2/C1=N/N=C/c1cccc(O)c1	0	i	2	0	-6	-13	·
Cc1ccc(-n2c(SCC(=O)Nc3ccc4c(c3)OCCO4)nnc2-c2cnccn2)cc1	-1	·	·	·	5	-4	·
C(=N/N1CCN(c2ccccc2)CC1)/c1ccco1	12	·	·	·	-4	3	·
O=S(=O)(c1cccs1)N1CN(Cc2ccc(Cl)cc2)c2nc3ccccc3nc21	-2	·	3	0	9	1	·
CN(CC(=O)NC1CCCCC1)S(=O)(=O)c1ccc(Cl)cc1	-7	i	11*	0	1	6	1

Compound activity (PubChem)
